Where “and” joins values, the source holds several entries; their conditions need not be identical. Identical values can stand only once. For part of these data: Potency and affinity values are given separately. Some structures have more than one record in an assay (separate samples or runs), and their calls can disagree. Calls of active or inactive are those of the source. Unless noted, no rule for the calls is given here.

This note sets out measurements from PubChem BioAssay.

Test [1] in a line: blockers of polyQ-driven CASP3 activation – cell-based (AID 1583). To be noted: polyglutamine-induced caspase-3 activation, cell assay; stronger effect = higher value;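 tested at 10 µM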.
Test [2] in a line: yeast 75Q aggregation reduction – 75Q-TubU reporter (AID 1593). The conditions noted are these: Yeast 75Q polyglutamine aggregation reporter.
Test [3] can be described thus: restoration of touch response, mutant HTT neurons – whole organism, C. elegans mechanosensory neurons, N-terminal huntingtin (AID 1599). The conditions noted are these: C. elegans polyQ-huntingtin mechanosensory neurons, stronger effect = higher value.
Test [4] is described as follows: blockers of cytochrome c efflux from mitochondria – biochemical, purified mitochondria (AID 1603).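 Also: mouse liver mitochondria challenged with calcium chloride; signal normalized to the plate average as 100%.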 The conditions noted are these: stronger effect = lower value.
The nature of test [5]: polyglutamine aggregate formation blockers (AID 1604). To be noted: polyglutamine-induced protein aggregation inhibition assay; stronger effect = higher value; tested at 2.5 µM.
Test [6] is described as follows: glutamate transport activators, MN-1 cells, MN-1 cell line (AID 1612).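 Also: tested at 1 µM final; 0% = mean of DMSO vehicle wells on each plate; positive means more glutamate uptake than control and negative means less.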 The conditions noted are these: MN-1 motor neuron cells, stronger effect = higher value.
Test [7] is described as follows: GFP-Q80 aggregate reduction, neuronal-like cells, cell-based, NGF-treated PC12, GFPQ80 (AID 1614).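 Also: lower means fewer inclusions and 0 means no inclusions at all.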 To be noted: PC12 NGF-treated GFP-polyQ80 inclusion reduction.
The nature of test [8]: 75Q-TubH aggregate inhibition, S. cerevisiae, yeast (AID 1616). The conditions noted are these: S. cerevisiae 75Q-TubH polyglutamine aggregation suppression; stronger effect = higher value.
Test [9] is described as follows: P. berghei load reduction in hepatocytes – cell-based, HepG2, luciferase luminescence, HepG2 viability, primary screen (AID 624349; in the data active = parasite load remaining mostly below about 12%, no sharp cut-off; inactive = mostly above about 10%;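 also: 100% = mean of DMSO negative control wells on the same plate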). To be noted: P. berghei liver stage in HepG2, luciferase luminescence, concentration not given here; parasite load remaining: stronger effect = lower value; viability: measured here: HepG2 viability without parasites.
Test [10] in a line: viability loss with induced miR-34 in A549 – imaging, A549 dox-inducible miR-34, nuclei and caspase counts, primary screen (AID 1347080;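 active = compounds whose cell count with miR-34 switched on is under 0.7 times the count with it off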). To be noted: A549 miR-34 inducible, Hoechst nuclei count, 48 h.
Test [11] is described as follows: liver-stage malaria parasite load reduction – cell-based, known kinase inhibitor set, luminescence, hepatoma host viability (AID 624392).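 Also: infected cells incubated roughly two days before readout.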 The conditions noted are these: Plasmodium liver stage in hepatoma cells, luciferase luminescence, concentration not given here; liver cell % of control: measured here: host liver cell viability; parasite % of control: stronger effect = lower value.

A short description of test [12]: MELAS cybrid and Rieske KO viability enhancers – cell-based, MELAS cybrids, Rieske KO mouse fibroblasts, CellTiter-Glo, primary screen (AID 1508586;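 active = mean z-score across replicates of 1.96 or higher in either the MELAS or the Rieske mutant cell line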;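 also: z relative to plate mean and SD of compound and empty wells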). To be noted: low glucose. On the technique in general: Cellular ATP, detected with luciferase, serves as a proxy for viable cell number.
Test [13] can be described thus: compounds altering viability of human ES cells (AID 493140).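 Also: cells exposed to compounds for four days before counting.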 The conditions noted are these: human embryonic stem cell survival screen; stronger effect = higher value.
Test [14] addresses NAD(+) hydrolase SARM1 (Homo sapiens) (UniProt Q6SZW1). In words: blocking NAD cleavage by SARM1 SAM-TIR – cell lysate, NAD-Glo luminescence (AID 1508614;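 active = compound whose remaining NAD level is above about 45 nM, limit read from the data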;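 also: higher remaining NAD means stronger inhibition of SARM1 NADase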). The conditions noted are these: SAM-TIR HEK293T lysate NADase, at 1 µM, stronger effect = higher value.
Test [15] has as its target Mitogen-activated protein kinase 7 (Homo sapiens) (UniProt Q13164). In words: Gal4-ERK5 driven luciferase induction – cell-based, HTS, primary screen (AID 1508626;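 active = luciferase signal above three times the same-plate solvent-only control wells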;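 also: luciferase driven by Gal4-ERK5 fusion binding five Gal4 sites before minimal TATA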). To be noted: HeLa Gal4-ERK5 transactivation, 18 h, at 5 µM, stronger effect = higher value.
Test [16] is described as follows: galactose survival enhancers in mitochondrial complex I cybrids – cell-based, galactose medium, ATP luminescence, primary screen (AID 1645843;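 active = z-score of at least 1.8 in each of two replicates, scored against plate mean and spread of sample wells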;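 also: positive z means more ATP and so rescue of galactose-driven cybrid death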). To be noted: complex I mutant cybrid cells, 72 h, stronger effect = higher value.
[17] abbreviates: stronger effect = lower value, cell number ratio, induced over uninduced.
[18] abbreviates: measured here: relative caspase fold change +Dox/-Dox.
[19] abbreviates: measured here: total cells with miR-34 induction, stronger effect = lower value.
Setting [20] is: measured here: total cells without miR-34 induction.
Setting [21] is: MELAS cybrid survival, CellTiter-Glo 48 h, stronger effect = higher value.
[22] abbreviates: Rieske KO mouse fibroblast survival, CellTiter-Glo 72 h.

Mitogen-activated protein kinase 7 (Homo sapiens), sequence (Q13164 whole entry, looked up, the tested form may be a part): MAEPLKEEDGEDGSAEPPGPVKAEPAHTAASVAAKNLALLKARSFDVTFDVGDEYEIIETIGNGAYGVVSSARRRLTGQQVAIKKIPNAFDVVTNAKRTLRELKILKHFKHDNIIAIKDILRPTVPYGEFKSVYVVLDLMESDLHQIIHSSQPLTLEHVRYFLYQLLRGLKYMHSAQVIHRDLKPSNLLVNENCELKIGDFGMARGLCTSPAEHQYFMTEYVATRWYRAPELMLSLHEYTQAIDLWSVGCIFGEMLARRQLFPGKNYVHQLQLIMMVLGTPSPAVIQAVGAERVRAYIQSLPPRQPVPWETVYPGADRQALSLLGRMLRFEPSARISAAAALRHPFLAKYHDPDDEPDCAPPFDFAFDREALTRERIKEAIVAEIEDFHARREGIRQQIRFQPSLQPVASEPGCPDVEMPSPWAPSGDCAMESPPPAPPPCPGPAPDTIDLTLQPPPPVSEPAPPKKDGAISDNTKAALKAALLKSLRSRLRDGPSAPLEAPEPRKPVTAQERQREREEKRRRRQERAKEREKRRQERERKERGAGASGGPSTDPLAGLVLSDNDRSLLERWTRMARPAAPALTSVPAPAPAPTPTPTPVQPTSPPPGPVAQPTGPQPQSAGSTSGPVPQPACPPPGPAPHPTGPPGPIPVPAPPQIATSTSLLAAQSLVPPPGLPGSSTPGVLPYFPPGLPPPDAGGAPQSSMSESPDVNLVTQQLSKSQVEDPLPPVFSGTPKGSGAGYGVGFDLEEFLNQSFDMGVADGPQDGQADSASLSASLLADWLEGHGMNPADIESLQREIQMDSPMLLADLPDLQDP
NAD(+) hydrolase SARM1 (Homo sapiens), sequence (Q6SZW1 whole entry, looked up, the tested form may be a part): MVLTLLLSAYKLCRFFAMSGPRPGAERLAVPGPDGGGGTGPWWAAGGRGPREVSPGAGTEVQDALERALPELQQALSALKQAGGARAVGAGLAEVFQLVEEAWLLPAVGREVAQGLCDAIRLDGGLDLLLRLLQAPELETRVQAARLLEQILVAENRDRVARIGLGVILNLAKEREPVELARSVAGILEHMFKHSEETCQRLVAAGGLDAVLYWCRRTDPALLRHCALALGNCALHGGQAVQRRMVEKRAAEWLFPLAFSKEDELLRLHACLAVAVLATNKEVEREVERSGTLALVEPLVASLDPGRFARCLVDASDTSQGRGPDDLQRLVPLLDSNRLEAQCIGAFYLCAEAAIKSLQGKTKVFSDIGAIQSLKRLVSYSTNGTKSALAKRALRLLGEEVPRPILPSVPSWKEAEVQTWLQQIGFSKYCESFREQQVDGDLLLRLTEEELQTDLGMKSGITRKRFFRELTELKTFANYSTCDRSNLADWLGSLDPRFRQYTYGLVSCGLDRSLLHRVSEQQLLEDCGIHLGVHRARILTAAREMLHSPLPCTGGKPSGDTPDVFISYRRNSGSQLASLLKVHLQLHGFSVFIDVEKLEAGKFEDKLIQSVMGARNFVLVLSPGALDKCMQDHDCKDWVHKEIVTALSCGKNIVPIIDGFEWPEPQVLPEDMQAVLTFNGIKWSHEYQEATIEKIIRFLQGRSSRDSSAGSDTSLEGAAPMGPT

`CC1(C)S[C@@H]2[C@H](NC(=O)[C@@H](N)c3ccc(O)cc3)C(=O)N2[C@H]1C(=O)O` gave an inhibition in test [1] of 1.98%. In [2], this molecule had a score of 1.39. In test [3], this molecule had a rescue above control of 1.27. Also, the cytochrome c release ratio in test [4] is 1.03. In test [5], this molecule returned an inhibition of aggregation of 54.5%. This molecule gave a glutamate uptake change in [6] of 1.23%. The inclusion score in [7] worked out at 2. Besides, the aggregation suppression score in [8] stood at 1.15. Also, the parasite load remaining in test [9] is 98.1% (inactive) and 66.2% (inactive). Also, the viability in test [9] is 75% and 90.3%. The fold change in test [10] (setting [17]) is 0.918 (inactive); in test [10] (setting [18]), 1.48. Further, the cell count in test [10] (setting [19]) is 11000; in test [10] (setting [20]), 12000.

In the case of `Cc1ccc([N+](=O)[O-])cc1S(=O)(=O)N(C)N=Cc1cnc2ccc(Br)cn12`, the liver cell % of control in test [11] was 52.2% and 52.1% and 55.5%. The parasite % of control in [11] is 4.51% (inactive) and 2.82% (inactive) and 2.1% (active). Moreover, the fold change in [10] (setting [17]) was 0.935 (inactive); in test [10] (setting [18]), 0.896. Besides, the figures for the cell count in test [10] (setting [19]) and in test [10] (setting [20]) were 837 and 896, respectively. Also, the results for the z-score in test [12] (setting [21]) and in [12] (setting [22]) were -0.394 (inactive) and -2.82, respectively.

For the molecule `CN(C)CC=CC(=O)Nc1cc2c(Nc3ccc(F)c(Cl)c3)ncnc2cc1OC1CCOC1` (stereo not given), the liver cell % of control in test [11] was 39.8% and 42.2% and 47.1%. Further, the parasite % of control in test [11] is 0.262% (inactive) and 0.42% (inactive) and 32.1% (inactive). In addition, the fold change in test [10] (setting [17]) was 0.839 (inactive); in [10] (setting [18]) it was 1.69. In addition, the cell count in test [10] (setting [19]) turned out to be 2280; in test [10] (setting [20]), 2710. For the same molecule, the z-score was 5.09 (active) in test [12] (setting [21]) and 0.143 in [12] (setting [22]).

As for `CCn1c(-c2nonc2N)nc2c(C#CC(C)(C)O)ncc(OCC3CCCNC3)c21` (stereo not given), the liver cell % of control in test [11] is 56.6% and 72.4% and 90.5%. Besides, the parasite % of control in test [11] was 1.73% (inactive) and 5.98% (inactive) and 27.8% (inactive). Further, the fold change in test [10] (setting [17]) is 0.949 (inactive); in test [10] (setting [18]) it was 0.738. Also, the cell count in test [10] (setting [19]) worked out at 6620; in test [10] (setting [20]), 6980. Also, the z-score in [12] (setting [21]) was -0.704 (inactive); in test [12] (setting [22]) it was 0.217.

As for `COc1cc(N)c(Cl)cc1C(=O)N[C@H]1CCN(CCCOc2ccc(F)cc2)C[C@H]1OC`, in test [9], the parasite load remaining was 43.8% (inactive). Besides, in [9], the viability is 91.1%. Also, the fold change in test [10] (setting [17]) is 0.886 (inactive); in test [10] (setting [18]) it was 2.08. For the same molecule, the cell count amounted to 7400 in test [10] (setting [19]) and 8350 in test [10] (setting [20]). Moreover, the z-score is -0.0533 (inactive) in test [12] (setting [21]) and 0.31 in test [12] (setting [22]).

Take `Cn1nnnc1SCC1=C(C(=O)O)N2C(=O)[C@@H](NC(=O)[C@H](O)c3ccccc3)[C@H]2SC1`: the survival in test [13] is 7.33 (inactive). For the same molecule, in [9], the parasite load remaining is 73.2% (inactive). The molecule further showed a viability in [9] of 97.6%. Further, the fold change in [10] (setting [17]) is 0.871 (inactive); in test [10] (setting [18]), 1.18. The cell count is 9300 in test [10] (setting [19]) and 10700 in test [10] (setting [20]). Besides, the remaining NAD in test [14] was 10 nM (inactive). Besides, the luciferase signal in [15] was 36 AU (inactive).

As to `CN1CCc2cc(Cl)c(O)cc2C(c2ccccc2)C1` (stereo not given), the fold change in [10] (setting [17]) was 0.944 (inactive); in test [10] (setting [18]), 0.98. Besides, the results for the cell count in test [10] (setting [19]) and in test [10] (setting [20]) were 8780 and 9300, respectively. The z-score in test [16] was 0.39 (inactive).

In general, inhibition refers to the percentage by which the read-out fell short of the control. Usually viability stands for a per cent measure of how many cells are alive, often set against a control.
